Where “and” joins values, the source holds several entries; their conditions need not be identical. Equal entries are not always repeated. A number with no mark means an inactive call. Inconclusive results are not listed. Calls of active or inactive are those of the source. Unless noted, the call rests on the fitted dose curve; in most records, active means well fitted curve in the direction sought with a large enough effect; inconclusive means small, poorly fitted or top-dose-only effect, or another doubt; inactive means no such curve, though single readings can be large; an effect the other way counts as inactive or inconclusive.
Assays:
[1] = molecular target: Cytochrome P450 3A4 (Homo sapiens) (UniProt P08684); assay: qHTS Assay for Inhibitors and Substrates of Cytochrome P450 3A4 (AID 884); further: nearly all actives have a fitted effect of over 50% in size; further: potency means the concentration at half of the fitted maximal effect; on activity change, negative = inhibition: series mostly up to about 57 µM; on the % scale 0 is the no-effect control and ±100 the full control effect
Cytochrome P450 3A4 (Homo sapiens), sequence (P08684 whole entry, looked up): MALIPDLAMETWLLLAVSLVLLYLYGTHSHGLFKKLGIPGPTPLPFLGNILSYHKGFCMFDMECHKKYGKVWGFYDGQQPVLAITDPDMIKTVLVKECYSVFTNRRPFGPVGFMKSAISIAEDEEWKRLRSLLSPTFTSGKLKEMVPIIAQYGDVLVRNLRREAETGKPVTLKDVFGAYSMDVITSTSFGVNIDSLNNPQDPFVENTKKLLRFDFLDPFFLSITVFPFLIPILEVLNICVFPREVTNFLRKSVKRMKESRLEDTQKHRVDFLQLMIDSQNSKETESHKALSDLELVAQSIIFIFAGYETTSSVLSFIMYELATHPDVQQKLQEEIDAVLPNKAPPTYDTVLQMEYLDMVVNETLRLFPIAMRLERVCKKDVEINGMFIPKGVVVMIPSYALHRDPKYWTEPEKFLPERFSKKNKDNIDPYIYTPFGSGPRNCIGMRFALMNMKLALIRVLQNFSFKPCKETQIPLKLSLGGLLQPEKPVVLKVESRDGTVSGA
Summary of the method: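 Luminescent readout of luciferin produced by CYP3A4 (20 nM) dealkylation of Luciferin-PPXE, 25 uM (its KM). NADPH-driven reaction ran 60 min at RT after 10 min compound preincubation; data scaled to 57 uM ketoconazole as 100% inhibition.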

[2] = molecular target: Cytochrome P450 3A4 (Homo sapiens) (UniProt P08684); assay: qHTS Assay for Activators of Cytochrome P450 3A4 (AID 885); further: nearly all actives have a fitted effect of over 65% in size
Summary of the method: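 CYP3A4 activity: Luciferin-PPXE O-dealkylation, 25uM substrate, 200mM KPO4, RT throughout. Read-out is luciferase luminescence; higher values reflect activation.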

[3] = Confirmation and Secondary Assay for Modulators of Hemoglobin Beta Chain Splicing at IVS2 654 locus (AID 910);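 further: HeLa cells stably carrying EGFP split by mutant beta-globin IVS2-654 intron; % of control where 0% means no effect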
Summary of the method: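 HeLa cells stably expressing EGFP interrupted by β-globin IVS2-654 intron, seeded overnight in Opti-MEM/2% FCS, then treated 2 days at 37 °C. Restored splicing read as total peak GFP intensity per well by laser scanning cytometry (488 nm excitation, 500–520 nm emission); 500 nM antisense PNA as control.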

[4] = Confirmation and Secondary Assay for Modulators of Hemoglobin Beta Chain Splicing at IVS2 705 locus (AID 930);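 further: HeLa cells stably expressing the EGFP-705 splicing reporter; series mostly up to about 46 µM; % of control where 0% means no effect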
Summary of the method: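 Restored EGFP fluorescence after 2-day compound exposure reports splicing correction in IVS2-705 EGFP reporter HeLa cells; positive control was 500 nM splice-blocking PNA oligo. Signal measured as well total peak GFP intensity (488 nm excitation).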

[5] = qHTS Assay for Identification of Small Molecule Agonists for Hypoxia Response Element Signaling Pathway (AID 914; active means well fitted activation curve with a large enough effect in the signal ratio, with a control signal flat, not every such curve was filed as active; the % refers to the signal ratio; further: % of control where 0% means no effect); settings: ME-180 (cervical carcinoma) HRE-bla reporter, beta-lactamase ratio, CoCl2, 17 h; active compounds read high
Summary of the method: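 AC50 values come from titration-series %Activity, taken as the 460/530nm ratio of CCF4 fluorescence (excitation 405nm). CellSensor HRE-bla ME-180 cells were treated 17 hours at 37 C with compound plus an EC50 level of CoCl2.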

[6] = molecular target: Cytochrome P450 2D6 (Homo sapiens) (UniProt P10635); assay: qHTS Assay for Inhibitors and Substrates of Cytochrome P450 2D6 (AID 891); further: nearly all actives have a fitted effect of over 60% in size; further: potency means the concentration at half of the fitted maximal effect;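 on activity change, negative = inhibition: luciferin methyl ether substrate demethylated by CYP2D6 with NADPH regeneration; on the % scale 0 is the no-effect control and ±100 the full control effect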
Cytochrome P450 2D6 (Homo sapiens), sequence (P10635 whole entry, looked up): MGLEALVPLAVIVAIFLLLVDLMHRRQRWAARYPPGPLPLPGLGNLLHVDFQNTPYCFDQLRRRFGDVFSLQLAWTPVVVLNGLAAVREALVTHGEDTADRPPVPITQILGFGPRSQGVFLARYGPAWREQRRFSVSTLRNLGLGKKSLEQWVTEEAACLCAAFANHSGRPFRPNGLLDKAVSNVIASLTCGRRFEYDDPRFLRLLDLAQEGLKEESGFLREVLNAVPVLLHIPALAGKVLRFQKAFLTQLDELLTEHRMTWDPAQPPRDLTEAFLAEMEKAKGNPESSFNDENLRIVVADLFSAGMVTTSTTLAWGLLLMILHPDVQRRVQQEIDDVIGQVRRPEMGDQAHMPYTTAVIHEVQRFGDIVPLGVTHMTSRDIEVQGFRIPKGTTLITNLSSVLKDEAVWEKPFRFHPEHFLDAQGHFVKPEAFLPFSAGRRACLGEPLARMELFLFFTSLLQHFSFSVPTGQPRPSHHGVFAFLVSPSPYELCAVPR
Summary of the method: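 Luminescent read-out of luciferin formed by 5 nM human CYP2D6 demethylating 30 uM Luciferin-ME EGE (Km level) over 60 min at room temperature after NADPH regeneration addition. Data normalized to full inhibition by 1.43 uM quinidine.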

[7] = molecular target: Cytochrome P450 2C19 (Homo sapiens) (UniProt P33261); assay: qHTS Assay for Inhibitors and Substrates of Cytochrome P450 2C19 (AID 899); further: nearly all actives have a fitted effect of over 60% in size; further: potency means the concentration at half of the fitted maximal effect
Cytochrome P450 2C19 (Homo sapiens), sequence (P33261 whole entry, looked up): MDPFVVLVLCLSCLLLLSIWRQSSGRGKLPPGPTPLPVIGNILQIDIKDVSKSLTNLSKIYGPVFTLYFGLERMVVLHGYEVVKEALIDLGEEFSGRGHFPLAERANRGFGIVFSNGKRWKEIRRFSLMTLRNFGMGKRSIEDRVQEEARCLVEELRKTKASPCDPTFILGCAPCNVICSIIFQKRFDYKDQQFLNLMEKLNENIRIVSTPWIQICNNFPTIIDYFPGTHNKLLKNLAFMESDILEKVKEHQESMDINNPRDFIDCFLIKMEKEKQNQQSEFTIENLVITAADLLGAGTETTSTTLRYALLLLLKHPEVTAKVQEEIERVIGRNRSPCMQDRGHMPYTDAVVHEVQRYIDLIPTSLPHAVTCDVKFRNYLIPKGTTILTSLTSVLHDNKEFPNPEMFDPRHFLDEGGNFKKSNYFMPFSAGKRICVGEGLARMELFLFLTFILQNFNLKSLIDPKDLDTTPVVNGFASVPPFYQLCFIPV
Summary of the method: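 5 nM human CYP2C19 with 10uM Luciferin-H EGE (at KM) in 50mM KPO4, compound preincubated 10 min at 37C, then NADPH regeneration for 60 min at 37C. Luciferin read by luminescence after detection reagent; normalized to 57uM ketoconazole as full inhibition.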

## COc1ccc(-c2cc(=O)c3ccccc3o2)cc1OC
[1]
  Potency: 7.94 µM (active)
[2]
  Potency: inactive
[3]
  outcome: inactive
[4]
  outcome: inactive

## COc1cc(OC)c2c(OC)c(-c3ccc4c(c3)OCO4)c(=O)oc2c1
[1]
  Potency: 2.51 µM (active)
[2]
  Potency: inactive
[3]
  outcome: inactive
[4]
  outcome: inactive

## C#CCCCO/N=C1/C[C@@H](O)[C@@H](O)[C@@H]2[C@@H]3C(=O)N(C4CCCCC4)C(=O)[C@H]3CC[C@@H]12
[1]
  Potency: 3.16 µM (active)
[2]
  activity change, positive = activation: -78.4% [at 11.4 µM]
[5]
  activation: -13.1%

## COc1ccc(/C=C/C(=O)c2ccccc2O)cc1
[1]
  activity change, negative = inhibition: -17.2% [at 11.4 µM]
[6]
  Potency: 3.16 µM (active)

## Cc1ccccc1OC1C=CC(C#Cc2ccc(Br)cc2)OC1CO (configuration not stated)
[1]
  activity change, negative = inhibition: -26.7% [at 11.4 µM]
[6]
  Potency: inactive
[7]
  Potency: inactive

## COC(=O)C/C=C\[C@@H](C)[C@@H](/C=N\OC[C@@H]1O[C@H](c2ccccc2)C=C[C@@H]1Oc1ccc(OC)cc1)OC
[1]
  Potency: 3.16 µM (active)
[2]
  activity change, positive = activation: -96.1% [at 11.4 µM]
[7]
  Potency: 1.58 µM (active)

## COc1ccc(O[C@H]2C=C[C@@H](c3ccccc3)O[C@H]2CO/N=C\C[C@@H]2C=C[C@H](OC(C)=O)[C@H](COC(C)=O)O2)cc1
[1]
  Potency: 3.98 µM (active)
[2]
  activity change, positive = activation: -90.6% [at 11.4 µM]
[7]
  Potency: 0.794 µM (active)

## CC(=O)Oc1c(-c2ccccc2)oc2c(CC=C(C)C)c3c(c(OC(C)=O)c2c1=O)C=CC(C)(C)O3
[1]
  Potency: 10 µM (active)
[2]
  Potency: inactive
[3]
  outcome: inactive

## CC(C)=CCc1c(O)cc2occ(-c3ccc4c(c3)OCO4)c(=O)c2c1O
[1]
  Potency: 3.98 µM (active)
[2]
  Potency: inactive
[3]
  outcome: inactive
[4]
  outcome: inactive

## CC(=O)OCC1OC(c2ccc3c(c2)OCO3)C=CC1OC(C)=O (configuration not stated)
[1]
  Potency: 3.98 µM (active)
[2]
  activity change, positive = activation: -75.4% [at 11.4 µM]
[7]
  Potency: 0.316 µM (active)

## O=C1C=CC(=C(c2ccc(O)cc2)c2ccc(O)cc2)C=C1
[1]
  Potency: 20 µM (active)
[2]
  Potency: inactive
[4]
  outcome: inactive

## C=CCC1C=CC(Oc2ccc(OC)cc2)C(COC(=O)c2ccc(Br)cc2)O1 (configuration not stated)
[1]
  Potency: 3.16 µM (active)
[2]
  activity change, positive = activation: -92.4% [at 11.4 µM]
[7]
  Potency: 3.16 µM (active)

## C[C@@H](c1ccccc1)N1C(=O)[C@H]2[C@H]3[C@H](O)[C@H](O)C/C(=N/OC[C@@H](O)COCc4ccco4)[C@@H]3CC[C@@H]2C1=O
[1]
  Potency: 3.16 µM (active)
[2]
  activity change, positive = activation: -82.9% [at 11.4 µM]
[7]
  Potency: inactive

## COc1cc(OC)c2c(=O)c(-c3ccc4c(c3)OCO4)coc2c1
[1]
  Potency: 6.31 µM (active)
[2]
  Potency: inactive
[4]
  outcome: inactive

## CCc1cc2c(nc1CC)CCN(CC/C(C)=N/O[C@@H](C)c1cn([C@H](CO)Cc3ccccc3)nn1)C2
[1]
  Potency: 3.16 µM (active) and 3.98 µM (active)
[2]
  activity change, positive = activation: -78.5% [at 11.4 µM] and -65.5% [at 11.4 µM]
[5]
  activation: -4.74%

## COc1ccc(O[C@H]2C=C[C@@H](c3ccccc3)O[C@H]2COC(=O)CC/C(C)=N\O[C@@H](C)c2cn([C@H]3COC[C@H]3O)nn2)cc1
[1]
  Potency: 3.98 µM (active)
[2]
  activity change, positive = activation: -77.3% [at 11.4 µM]
[7]
  Potency: 2.51 µM (active)

## C=CC(C1=CC(=O)C(OC)=CC1=O)c1ccc(OC)cc1 (configuration not stated)
[1]
  Potency: 25.1 µM (active)
[2]
  Potency: inactive
[4]
  outcome: inactive

## CCOC(=O)OCC1OC(c2ccccc2)C=CC1OC(=O)OCC (configuration not stated)
[1]
  activity change, negative = inhibition: -18.7% [at 11.4 µM]
[6]
  Potency: inactive
[7]
  Potency: 3.98 µM (active)

## COc1ccc(O[C@H]2C=C[C@@H](c3ccccc3)O[C@H]2CO/N=C(/C)CCC(=O)OC[C@@H]2O[C@H](c3ccccc3)C=C[C@@H]2Oc2ccc(OC)cc2)cc1
[1]
  Potency: 3.98 µM (active)
[2]
  activity change, positive = activation: -65.1% [at 11.4 µM]
[5]
  activation: 3.42%

## COC(=O)C[C@@H]1O[C@H]1[C@H](C)[C@@H](OC)C(C)C
[1]
  Potency: 3.98 µM (active)
[2]
  activity change, positive = activation: -66.6% [at 11.4 µM]
[7]
  Potency: 3.98 µM (active)

## COc1cccc([C@@H]2Oc3ccc(OC)cc3/C(=N/O[C@@H](C)c3cc(-c4c(C)cc(C)cc4C)no3)[C@@H]2O)c1
[1]
  Potency: 1.58 µM (active)
[2]
  activity change, positive = activation: -90.1% [at 11.4 µM]
[7]
  Potency: 1.58 µM (active)

## COc1ccc(O[C@H]2C=C[C@@H](c3ccccc3)O[C@H]2COC(=O)CC/C(C)=N\O[C@@H](C)CN2CCCCc3nc(C)c(C)cc32)cc1
[1]
  Potency: 3.98 µM (active)
[2]
  activity change, positive = activation: -114% [at 11.4 µM]
[7]
  Potency: 5.01 µM (active)

## Cc1ccc(S(=O)(=O)N[C@H]2COC(=O)[C@@H](Cc3ccccc3)NC(=O)[C@@H](C)COC(=O)C/C=C\[C@@H]2C)cc1
[1]
  Potency: 3.98 µM (active)
[2]
  activity change, positive = activation: -80.1% [at 11.4 µM]
[7]
  Potency: inactive

## CC(=O)c1c(O)cc(O)cc1O
[1]
  Potency: 3.16 µM (active)
[2]
  Potency: inactive
[3]
  outcome: inactive

## NC(C(=O)O)C(O)C(=O)O (configuration not stated)
[1]
  Potency: inactive
[3]
  outcome: inactive

## Cn1c(N)c(C(=O)COC(=O)c2cc(C3CC3)nc3ccccc23)c(=O)n(Cc2ccccc2)c1=O
[2]
  Potency: inactive

Reference: PubChem BioAssay (NCATS)
